mHTT-CaM PPI inh: mutant huntingtin-calmodulin interaction inhibitors – biochemical, AlphaScreen, primary screen; 3.6% of 190,000 active; P42858; inhibition, % at 15 µM; AlphaScreen His-mHTT/GST-CaM binding, luminescence; AID 1671202, 2021;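 further: 0% = both proteins with DMSO and 100% = one protein alone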
Target sequence (P42858 whole entry, looked up, stated change not applied): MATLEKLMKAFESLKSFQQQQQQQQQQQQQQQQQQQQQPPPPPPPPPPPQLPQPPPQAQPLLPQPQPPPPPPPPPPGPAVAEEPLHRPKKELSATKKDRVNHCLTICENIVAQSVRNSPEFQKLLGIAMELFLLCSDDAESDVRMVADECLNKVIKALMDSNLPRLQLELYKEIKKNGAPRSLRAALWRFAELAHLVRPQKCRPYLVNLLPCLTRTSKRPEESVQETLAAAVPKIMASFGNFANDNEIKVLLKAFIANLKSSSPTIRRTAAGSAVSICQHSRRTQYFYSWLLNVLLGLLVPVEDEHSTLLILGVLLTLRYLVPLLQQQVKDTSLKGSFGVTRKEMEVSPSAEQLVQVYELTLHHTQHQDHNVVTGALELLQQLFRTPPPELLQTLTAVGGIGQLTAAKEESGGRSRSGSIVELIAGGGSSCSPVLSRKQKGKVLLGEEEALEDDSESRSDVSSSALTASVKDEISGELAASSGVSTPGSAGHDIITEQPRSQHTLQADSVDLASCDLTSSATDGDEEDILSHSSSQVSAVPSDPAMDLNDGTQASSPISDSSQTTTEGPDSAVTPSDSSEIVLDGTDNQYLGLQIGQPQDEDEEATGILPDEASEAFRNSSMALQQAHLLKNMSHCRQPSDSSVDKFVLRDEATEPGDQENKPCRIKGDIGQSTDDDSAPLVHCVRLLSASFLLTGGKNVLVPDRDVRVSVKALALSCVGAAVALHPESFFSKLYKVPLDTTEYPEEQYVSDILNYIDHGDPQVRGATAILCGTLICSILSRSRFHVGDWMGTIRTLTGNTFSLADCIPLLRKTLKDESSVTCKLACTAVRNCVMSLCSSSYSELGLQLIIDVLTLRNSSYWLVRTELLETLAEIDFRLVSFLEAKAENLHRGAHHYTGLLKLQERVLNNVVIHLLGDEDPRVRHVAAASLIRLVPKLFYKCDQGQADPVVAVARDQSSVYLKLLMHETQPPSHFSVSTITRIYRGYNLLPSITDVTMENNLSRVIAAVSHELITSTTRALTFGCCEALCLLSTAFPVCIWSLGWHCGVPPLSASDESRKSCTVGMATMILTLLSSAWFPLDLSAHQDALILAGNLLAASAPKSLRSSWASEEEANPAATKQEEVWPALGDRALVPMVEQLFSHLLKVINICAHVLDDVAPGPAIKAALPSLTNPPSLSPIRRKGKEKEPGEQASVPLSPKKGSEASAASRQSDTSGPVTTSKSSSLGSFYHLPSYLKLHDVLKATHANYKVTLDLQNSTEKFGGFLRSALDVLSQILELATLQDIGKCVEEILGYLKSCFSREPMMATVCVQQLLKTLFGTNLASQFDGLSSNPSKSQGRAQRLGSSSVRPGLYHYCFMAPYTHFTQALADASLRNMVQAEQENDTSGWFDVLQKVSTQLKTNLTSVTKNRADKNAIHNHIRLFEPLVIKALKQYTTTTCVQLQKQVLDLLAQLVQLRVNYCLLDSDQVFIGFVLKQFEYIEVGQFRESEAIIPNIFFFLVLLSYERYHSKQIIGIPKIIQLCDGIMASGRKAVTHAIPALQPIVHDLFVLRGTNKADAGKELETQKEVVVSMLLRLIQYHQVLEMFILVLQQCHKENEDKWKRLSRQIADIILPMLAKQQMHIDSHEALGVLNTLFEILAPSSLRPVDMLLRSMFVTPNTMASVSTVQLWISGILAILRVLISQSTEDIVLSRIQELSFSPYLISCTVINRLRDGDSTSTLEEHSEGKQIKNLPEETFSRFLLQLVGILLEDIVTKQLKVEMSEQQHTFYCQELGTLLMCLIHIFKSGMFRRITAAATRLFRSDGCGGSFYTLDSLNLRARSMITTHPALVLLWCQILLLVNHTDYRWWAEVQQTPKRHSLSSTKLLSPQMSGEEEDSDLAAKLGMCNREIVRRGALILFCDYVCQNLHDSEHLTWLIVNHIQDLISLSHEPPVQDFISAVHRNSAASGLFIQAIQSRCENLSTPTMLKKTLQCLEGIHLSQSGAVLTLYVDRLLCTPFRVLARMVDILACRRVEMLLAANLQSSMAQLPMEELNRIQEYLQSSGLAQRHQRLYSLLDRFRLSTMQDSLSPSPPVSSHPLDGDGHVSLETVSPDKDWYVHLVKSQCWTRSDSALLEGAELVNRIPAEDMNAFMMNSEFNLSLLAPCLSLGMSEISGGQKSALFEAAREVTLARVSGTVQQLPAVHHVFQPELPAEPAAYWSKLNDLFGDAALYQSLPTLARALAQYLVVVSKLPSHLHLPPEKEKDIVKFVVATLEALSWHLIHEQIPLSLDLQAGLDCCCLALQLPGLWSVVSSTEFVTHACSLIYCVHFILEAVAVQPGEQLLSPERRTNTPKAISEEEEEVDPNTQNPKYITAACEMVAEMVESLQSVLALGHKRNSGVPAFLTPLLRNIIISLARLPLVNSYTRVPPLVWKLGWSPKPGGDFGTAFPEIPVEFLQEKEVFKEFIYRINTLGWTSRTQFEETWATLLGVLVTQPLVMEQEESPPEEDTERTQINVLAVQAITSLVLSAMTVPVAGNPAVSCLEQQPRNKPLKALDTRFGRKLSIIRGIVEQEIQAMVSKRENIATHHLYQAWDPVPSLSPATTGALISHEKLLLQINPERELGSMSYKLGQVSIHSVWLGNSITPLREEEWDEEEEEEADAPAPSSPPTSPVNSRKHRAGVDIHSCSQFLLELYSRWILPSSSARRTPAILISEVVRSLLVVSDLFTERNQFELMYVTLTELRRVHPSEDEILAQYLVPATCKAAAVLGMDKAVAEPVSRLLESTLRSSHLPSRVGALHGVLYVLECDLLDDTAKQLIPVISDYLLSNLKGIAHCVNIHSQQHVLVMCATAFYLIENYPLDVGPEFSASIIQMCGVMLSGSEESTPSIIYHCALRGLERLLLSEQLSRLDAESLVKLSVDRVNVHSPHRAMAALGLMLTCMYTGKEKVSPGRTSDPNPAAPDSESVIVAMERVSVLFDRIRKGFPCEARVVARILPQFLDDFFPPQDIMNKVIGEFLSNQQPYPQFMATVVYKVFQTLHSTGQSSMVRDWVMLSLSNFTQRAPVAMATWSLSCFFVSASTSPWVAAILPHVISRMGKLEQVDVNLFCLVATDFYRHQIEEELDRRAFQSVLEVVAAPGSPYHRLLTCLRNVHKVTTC
Pf apPOL block: Pf-apPOL inhibitors, biochemical, fluorescence | Plasmodium falciparum apicoplast DNA polymerase (apPOL) | Recombinant Pf-apPOL, molecular beacon fluorescence, 1.5 h | inhibition, % at 10 µM | 0.25% of 210,000 active
The depositor's hits bear a star; · = no result given. Rows were chosen to be rich in hits. Some 3.6% of all compounds tested hit in one or more screens of this group. No stated cut-off is given here; in the data, active means inhibition above about 50%; inactive means the rest.

SMILES	mHTT-CaM PPI inh	Pf apPOL block
O=[N+]([O-])c1cc(CN2CCN(c3ccccc3)CC2)c(O)c2ncccc12	100*	2
CN(C)c1ccc(C=Nc2nc(-c3ccccc3)cs2)cc1	65*	-1
COc1cc(C=Nc2ccc(NC(C)=O)cc2)cc(OC)c1OC	-1	2
Cc1cc(Br)c(S(=O)(=O)N2CCN(c3ccccc3)CC2)cc1C	-2	-8
CS(=O)(=O)c1ccc2nc(NC(=O)c3cc(Cl)sc3Cl)sc2c1	0	-3
COc1cc(OC)c2c(C)cc(=O)oc2c1C(CCN1CCCC(C)C1)c1ccc(N(C)C)cc1 (centres undefined)	79*	-8
N#CC1=C(N)SC(N)=C(C#N)C1c1ccccc1Br	15	2
Cc1ccc(C)c(NC(=O)C2CC(=O)N(CCc3c[nH]c4ccc(F)cc34)C2)c1 (centres undefined)	22	0
CCC[C@H]1[C@@H](OC(=O)Oc2ccc([N+](=O)[O-])cc2)CC[C@@]23CCCN2C(=O)CCC[C@@H]13	58*	0
Cc1ccc(CNS(=O)(=O)c2cc(C(=O)Nc3ccc(F)c(F)c3)ccc2F)cc1	2	39
Cc1ccc(NC(=O)c2cnc(-c3ccc(C)cc3)nc2-c2ccncc2)cc1	0	0
Cc1cc(C)nc(SCCCn2c(=O)[nH]c3ccccc32)n1	18	-2
CCOc1ccc2c(c1)C(=O)c1cc(OCC(=O)O)ccc1-2	2	-1
COc1ccc(C=C2Oc3c(ccc4c3CN(Cc3cccnc3)CO4)C2=O)cc1OC	25	-7
O=C1CCCC(=O)N1c1ccc(N2CCc3ccccc3C2)c([N+](=O)[O-])c1	37	-17
Cc1ccc(Cl)cc1N1CCN(C(=O)C2CCN(c3ccncc3)CC2)CC1	100*	2
COc1ccc(CNC(=O)c2cc3c(n2C)CCN(Cc2ccccc2)C3)cc1OC	44	2
C=C1CCN([C@@H](CC(C)C)C(=O)NCCCc2ccccc2)S(=O)(=O)c2ccccc21	65*	-1
COc1ccccc1C(=O)N1CCC(N2CCC(C(=O)N3CCCCC3)CC2)CC1	6	-6
CC(C)C(=O)NC(c1ccc(N(C)C)cc1)c1ccc2cccnc2c1O (centres undefined)	100*	-1
Cc1nccn1-c1ccc(CNC(=O)C2CC2)cc1	8	-5
Cc1cccc(C2CCCN2C(=O)NC(C)C)c1 (centres undefined)	-3	-1
COc1ccccc1-c1cc(-c2cc(Cl)ccc2O)n[nH]1	30	-5
CCOc1cc2c(cc1OCC)C(C1CC=CCC1)NCC2 (centres undefined)	-3	·
CC1CCN(S(=O)(=O)N2CCCC(C(=O)NCCCOC(C)C)C2)CC1 (centres undefined)	-7	-7
SMILES	mHTT-CaM PPI inh	Pf apPOL block
Cc1ccc(C(=O)Nc2c3c(nn2C(C)(C)C)CSC3)cc1	-10	-2
Cc1ccc(C2CC(C(F)F)n3ncc(C(=O)Nc4cnn(Cc5ccccc5C)c4)c3N2)cc1 (centres undefined)	56*	-3
O=C(/C=C/c1ccccc1)NC(NC1CCCCC1)C(Cl)(Cl)Cl (centres undefined)	-4	112*
O=C(C=Cc1cccs1)NC(=S)NCc1ccccc1	·	-3
Cc1cccc(N2CCN(C(=O)c3ccc(-c4cccnc4)nc3)CC2)c1C	64*	0
O=C1OC(c2cc(Cl)ccc2Cl)=N/C1=C\c1ccco1	3	86*
CCc1nn(-c2ccc(OC)cc2)c(CC)c1C(=O)N1CCOCC1	1	0
CCCC(=O)Nc1c(-c2cccc(Cl)c2)nc2cc(C)ccn12	3	1
N#CCc1nc(-c2ccccn2)n[nH]1	·	-25
O=C(O)c1cccc2c1NC(c1ccc(Cl)cc1Cl)C1CC=CC21 (centres undefined)	56*	6
CCCC(=O)NC(C)c1nc2ccccc2n1Cc1ccccc1F (centres undefined)	4	-1
O=C(Nc1cc(C(F)(F)F)ccc1OCC(F)(F)F)C(Cl)(Cl)Cl	·	1
O=C(c1ccc(Cl)c(Cl)c1)N1CCN(c2ccc(F)cc2[N+](=O)[O-])CC1	53*	-19
CCC[C@H]1[C@@H](OC(=O)NCCc2c[nH]c3ccccc23)CC[C@@]23CCCN2C(=O)CCC[C@@H]13	65*	0
O=C(CSc1ccc(NC(=O)C2CC2)nn1)OCc1ccccc1	-1	-3
Cc1cccc(C)c1NC(=O)CSCc1c(Cl)cccc1Cl	-6	0
Cc1ccnc(Nc2nc(C)c(C(=O)N3CCCC3)s2)c1	1	24
COc1ccccc1C(NC(C)=O)c1cc(Cl)c2cccnc2c1O (centres undefined)	71*	7
CCOc1cccc(CN2CCCCCC2)c1O	5	-3
COc1ccc(C(CC(=O)N2CCCC2)c2c(O)cc(OC)cc2OC)cc1 (centres undefined)	10	1
O=C(O)c1ccc(CNC(=O)C2CCCCC2C(=O)O)cc1 (centres undefined)	0	0

Bioassay records deposited in PubChem by University of Kansas High Throughput Screening Laboratory.
